Experimental data published in PubChem BioAssay (NCATS).
A number with no mark means an inactive call. Records with an inconclusive call do not appear. Where a call stands in place of a potency, no number is given. Active and inactive are the calls of the source. Unless noted, calls follow the shape of the dose curve; as a rule, active = well fitted curve in the direction sought with a large enough effect; inconclusive = small, poorly fitted or top-dose-only effect, or another doubt; inactive = no such curve, though single readings can be large; an effect the other way counts as inactive or inconclusive.

How the values were obtained:
[1] = target: Cytochrome P450 1A2 (Homo sapiens) (UniProt P05177); assay: p450-cyp1a2 (AID 410; calls by dose curve; also: potency is read from the fitted curve at half-maximal effect)
Procedure, shortened: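 20nM CYP1A2 with 100uM Luciferin-ME (at Km) in 100mM KPO4; compound preincubated 10 min, NADPH regeneration added, 60 min at room temperature. Luciferin quantified by luminescence after detection reagent; normalized to 57 uM furafylline.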

[2] = target: Glucocorticoid receptor (Homo sapiens) (UniProt P04150); assay: GR-EFC Redistribution (AID 451; calls by dose curve; also: potency is read from the fitted curve at half-maximal effect); settings: CHO-K1 GR-EFC translocation, beta-gal luminescence, 2 h
Procedure, shortened: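 CHO-K1 cells expressing nuclear EA and GR-ED fragments of b-gal; compounds titrated up to 46 uM final, 2 h at 37 C. GR nuclear translocation read as complemented b-gal luminescence after 1 h RT detection.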

[3] = target: Mitogen-activated protein kinase 10 (Mus musculus) (UniProt Q61831); assay: JNK3 AlphaScreen Assay (AID 530; active = well fitted curve in either direction with a large enough effect, not every such curve was filed as active;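 also: kinase came from lysate of stimulated human HepG2 cells; signal reports phosphorylation of biotinylated GST-cJun 1-79 at Ser73 with 10 µM ATP; series mostly up to about 57 µM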)
Procedure, shortened: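 Pre-activated (IL-1β/TNFα) JNK3 in HepG2 lysates phosphorylates biotin-GST-cJun(1-79), 10 uM ATP; anti-phospho-cJun(Ser73) AlphaScreen read at room temperature, pH 7.6 Tris buffer. Compounds pre-incubated 15 min as titrations.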

[4] = target: 3',5'-cyclic-AMP phosphodiesterase 4B (Homo sapiens) (UniProt Q07343); assay: qHTS Assay for Inhibitors of PDE-IV (AID 607; active = well fitted activation curve with a large enough effect in the main read-out, with a control signal flat, not every such curve was filed as active)
Procedure, shortened: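 Live HEK293 cells with a modified cyclic nucleotide-gated (CNG) channel report intracellular cAMP via membrane-potential dye fluorescence (ex 535/em 590 nm). Endogenous PDE-IV was targeted. Compounds were tested at up to 22.9 uM final; RO 20-1724 100 uM served as control.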

[5] = target: Ubiquitin carboxyl-terminal hydrolase 1 (Homo sapiens) (UniProt O94782); assay: Inhibitors of USP1/UAF1: Pilot qHTS (AID 504865);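 also: rhodamine fluorescence freed from ubiquitin-rhodamine substrate followed over time; top concentration of the series differs between compounds; nearly all actives have a fitted effect of over 35% in size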
Procedure, shortened: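 Enzyme-free wells gave the negative control, while test wells held 1nM USP1/UAF1 preincubated with compound for 15 min at room temperature. Ub-Rho at 150nM final started the reaction, and fluorescence at 480/540 nm was recorded kinetically.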

[6] = target: DNA dC->dU-editing enzyme APOBEC-3G (Homo sapiens) (UniProt Q9HC16); assay: qHTS for inhibitors of Vif-A3G interactions: Validation (AID 588379)
Procedure, shortened: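 HeLa cells stably expressing Vif and A3G-eYFP, 700 cells/well, incubated overnight at 37 deg C, then exposed to compound overnight at 37 deg C. Inhibition of Vif-mediated degradation read as increased yellow fluorescence (Ex 488/Em 500-530) by laser-scanning cytometry.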

[7] = test system: Zika virus NS2B-NS3 protease; assay: Primary screen GU AMC qHTS for Zika virus inhibitors (AID 1347154); also: nearly all actives have a fitted effect of over 70% in size
Procedure, shortened: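 Unlinked Zika NS2B hydrophilic domain–NS3 protease complex at 25 nM in 10 mM Tris-HCl pH 8.0, 0.01% Tween 20, with an AMC peptide substrate. Fluorescence change (340/450 nm) over 15 min at room temperature, normalized to controls, fitted to 4-parameter Hill.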

[8] = target: Rap guanine nucleotide exchange factor 3 (Homo sapiens) (UniProt O95398); assay: Confirmatory qHTS for antagonist of cAMP-regulated guanine nucleotide exchange factor 3 (EPAC1) (AID 1645880); also: nearly all actives have a fitted effect of over 55% in size
Procedure, shortened: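 Nucleotide exchange uses 100 nM EPAC1, 250 nM RAP1B-BODIPY-GDP and 50 uM GDP, with compounds in a concentration-titration series. After 5 min at room temperature, fluorescence (480 nm ex/540 nm em) is read every 5 min for 30 min. Data are normalized to control ATA and DMSO.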

[9] = target: Rap guanine nucleotide exchange factor 3 (Homo sapiens) (UniProt O95398); assay: Confirmatory qHTS for agonist of cAMP-regulated guanine nucleotide exchange factor 3 (EPAC1) (AID 1645881);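 also: EPAC1 catalysed release of BODIPY-GDP from Rap1B seen as fluorescence loss; nearly all actives have a fitted effect of over 75% in size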
[10] = target: Rap guanine nucleotide exchange factor 4 (Homo sapiens) (UniProt Q8WZA2); assay: Confirmatory qHTS for agonist of cAMP-regulated guanine nucleotide exchange factor 4 (EPAC2) (AID 1645884);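 also: nucleotide exchange releases bodipy-GDP from Rap1 and this lowers its fluorescence; nearly all actives have a fitted effect of over 65% in size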
[11] = target: Rap guanine nucleotide exchange factor 4 (Homo sapiens) (UniProt Q8WZA2); assay: Confirmatory qHTS for antagonist of cAMP-regulated guanine nucleotide exchange factor 4 (EPAC2) (AID 1645885); also: potency is read from the fitted curve at half-maximal effect; nearly all actives have a fitted effect of over 25% in size
[12] = target: Glucocorticoid receptor (Homo sapiens) (UniProt P04150); assay: GR-GFP Redistribution (AID 450;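 active = compounds whose dose series gives a full or clear partial fitted curve of increased nuclear translocation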; also: potency is read from the fitted curve at half-maximal effect); settings: U2OS GR-GFP nuclear translocation, laser cytometry, 2 h
[13] = target: Cytochrome P450 3A4 (Homo sapiens) (UniProt P08684); assay: qHTS Assay for Inhibitors and Substrates of Cytochrome P450 3A4 (AID 884); also: nearly all actives have a fitted effect of over 50% in size; also: potency is read from the fitted curve at half-maximal effect
Procedure, shortened: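 20 nM human CYP3A4 with 25 uM Luciferin-PPXE (at KM) in 200 mM KPO4, preincubated 10 min with compound; NADPH regeneration started a 60 min RT reaction. Luciferin detected by luminescence, normalized to 57 uM ketoconazole as full inhibition.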

[14] = target: Cytochrome P450 3A4 (Homo sapiens) (UniProt P08684); assay: qHTS Assay for Activators of Cytochrome P450 3A4 (AID 885); also: nearly all actives have a fitted effect of over 65% in size
Procedure, shortened: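 Quantitative HTS format: compounds preincubated with 20nM human CYP3A4 and Luciferin-PPXE substrate at KM, reaction started by NADPH regeneration, stopped after 60 min, luciferase luminescence read 20 min later.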

[15] = NCATS anti-infectives library activity on HEK293 viability as a counter-qHTS vs the C. elegans viability qHTS (AID 1745854);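 also: HEK293 cells exposed to compounds for 24 hr before the viability read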
Procedure, shortened: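 HEK293 cells (1,500/well) exposed 24 hr at 37C to 1:5 titrations, up to 41.7 uM final; counter-screen to a C. elegans viability qHTS. Viability by CellTiter-Glo luminescence after 10 min at room temperature; digitonin as control.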

Sequence of 3',5'-cyclic-AMP phosphodiesterase 4B (Homo sapiens) (Q07343 whole entry, looked up): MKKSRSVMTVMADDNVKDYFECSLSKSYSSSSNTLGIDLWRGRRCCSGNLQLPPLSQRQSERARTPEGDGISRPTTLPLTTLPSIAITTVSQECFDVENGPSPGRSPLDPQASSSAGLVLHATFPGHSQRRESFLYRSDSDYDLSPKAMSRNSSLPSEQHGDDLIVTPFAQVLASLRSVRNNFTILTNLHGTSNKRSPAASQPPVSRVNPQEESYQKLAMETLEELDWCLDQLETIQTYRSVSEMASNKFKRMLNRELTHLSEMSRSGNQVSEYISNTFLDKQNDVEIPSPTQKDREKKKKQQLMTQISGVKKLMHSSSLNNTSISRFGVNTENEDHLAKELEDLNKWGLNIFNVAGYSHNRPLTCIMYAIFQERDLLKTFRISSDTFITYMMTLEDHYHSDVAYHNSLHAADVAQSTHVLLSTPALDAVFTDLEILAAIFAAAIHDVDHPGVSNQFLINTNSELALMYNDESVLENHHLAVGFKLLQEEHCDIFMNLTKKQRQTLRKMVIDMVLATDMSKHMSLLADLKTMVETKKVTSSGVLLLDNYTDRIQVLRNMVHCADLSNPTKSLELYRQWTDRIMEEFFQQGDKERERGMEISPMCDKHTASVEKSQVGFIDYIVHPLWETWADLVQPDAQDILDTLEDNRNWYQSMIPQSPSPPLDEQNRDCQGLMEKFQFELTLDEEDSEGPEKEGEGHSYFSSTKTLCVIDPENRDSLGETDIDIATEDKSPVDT
Sequence of DNA dC->dU-editing enzyme APOBEC-3G (Homo sapiens) (Q9HC16 whole entry, looked up): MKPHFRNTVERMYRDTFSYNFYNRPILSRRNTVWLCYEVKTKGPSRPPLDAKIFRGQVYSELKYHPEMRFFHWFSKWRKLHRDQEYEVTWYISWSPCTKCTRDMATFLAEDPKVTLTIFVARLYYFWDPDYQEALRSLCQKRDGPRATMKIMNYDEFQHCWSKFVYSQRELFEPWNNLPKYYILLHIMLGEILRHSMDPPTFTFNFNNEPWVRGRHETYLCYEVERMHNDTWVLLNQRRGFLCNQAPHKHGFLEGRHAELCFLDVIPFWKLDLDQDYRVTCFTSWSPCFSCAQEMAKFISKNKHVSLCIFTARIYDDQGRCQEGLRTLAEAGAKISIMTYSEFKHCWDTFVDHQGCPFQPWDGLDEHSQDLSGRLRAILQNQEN
Sequence of Cytochrome P450 1A2 (Homo sapiens) (P05177 whole entry, looked up): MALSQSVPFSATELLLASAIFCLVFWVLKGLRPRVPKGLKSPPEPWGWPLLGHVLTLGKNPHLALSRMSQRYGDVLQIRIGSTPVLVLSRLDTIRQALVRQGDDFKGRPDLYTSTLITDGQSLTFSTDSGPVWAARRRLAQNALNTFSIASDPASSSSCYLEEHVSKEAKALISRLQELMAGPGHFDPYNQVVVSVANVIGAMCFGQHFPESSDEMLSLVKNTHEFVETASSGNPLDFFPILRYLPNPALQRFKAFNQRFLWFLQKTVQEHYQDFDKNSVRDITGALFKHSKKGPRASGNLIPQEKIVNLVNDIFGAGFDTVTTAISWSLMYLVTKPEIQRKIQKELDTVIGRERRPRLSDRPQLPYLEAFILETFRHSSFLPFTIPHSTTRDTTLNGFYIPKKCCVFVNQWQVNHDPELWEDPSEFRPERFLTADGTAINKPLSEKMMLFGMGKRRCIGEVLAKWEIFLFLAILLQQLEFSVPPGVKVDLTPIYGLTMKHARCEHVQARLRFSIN
Sequence of Ubiquitin carboxyl-terminal hydrolase 1 (Homo sapiens) (O94782 whole entry, looked up): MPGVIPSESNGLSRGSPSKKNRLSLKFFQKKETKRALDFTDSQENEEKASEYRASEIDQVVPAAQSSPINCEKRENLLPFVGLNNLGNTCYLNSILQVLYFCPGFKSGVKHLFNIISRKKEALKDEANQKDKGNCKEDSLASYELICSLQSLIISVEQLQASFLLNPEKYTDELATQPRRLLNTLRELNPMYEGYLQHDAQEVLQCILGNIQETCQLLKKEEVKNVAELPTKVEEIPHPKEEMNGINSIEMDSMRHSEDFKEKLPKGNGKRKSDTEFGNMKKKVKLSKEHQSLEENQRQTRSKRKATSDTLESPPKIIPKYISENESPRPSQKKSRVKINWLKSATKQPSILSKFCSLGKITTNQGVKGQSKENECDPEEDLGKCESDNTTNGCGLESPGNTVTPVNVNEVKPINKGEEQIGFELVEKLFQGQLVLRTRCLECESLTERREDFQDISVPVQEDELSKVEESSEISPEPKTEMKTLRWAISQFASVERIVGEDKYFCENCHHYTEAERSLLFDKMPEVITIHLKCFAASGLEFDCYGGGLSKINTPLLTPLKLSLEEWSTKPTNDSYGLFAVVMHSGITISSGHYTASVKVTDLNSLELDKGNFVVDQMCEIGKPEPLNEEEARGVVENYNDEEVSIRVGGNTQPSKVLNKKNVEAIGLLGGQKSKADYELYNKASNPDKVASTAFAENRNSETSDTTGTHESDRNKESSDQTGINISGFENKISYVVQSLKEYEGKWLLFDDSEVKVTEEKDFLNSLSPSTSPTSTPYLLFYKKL
Sequence of Cytochrome P450 3A4 (Homo sapiens) (P08684 whole entry, looked up): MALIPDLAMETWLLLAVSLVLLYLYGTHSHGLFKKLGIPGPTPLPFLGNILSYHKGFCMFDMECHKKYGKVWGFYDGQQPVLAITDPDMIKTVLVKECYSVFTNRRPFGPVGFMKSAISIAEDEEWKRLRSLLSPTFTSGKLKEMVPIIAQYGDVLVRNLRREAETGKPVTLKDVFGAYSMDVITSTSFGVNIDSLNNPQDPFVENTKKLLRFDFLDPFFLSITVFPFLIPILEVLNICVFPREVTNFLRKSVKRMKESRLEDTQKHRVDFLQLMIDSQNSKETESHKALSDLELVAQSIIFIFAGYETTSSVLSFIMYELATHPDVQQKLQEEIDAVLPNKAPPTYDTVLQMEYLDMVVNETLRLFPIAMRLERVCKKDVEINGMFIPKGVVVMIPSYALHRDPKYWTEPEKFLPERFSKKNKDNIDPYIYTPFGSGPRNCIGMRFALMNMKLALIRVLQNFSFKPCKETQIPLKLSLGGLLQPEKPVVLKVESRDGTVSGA
Sequence of Glucocorticoid receptor (Homo sapiens) (P04150 whole entry, looked up, the tested form may be a part): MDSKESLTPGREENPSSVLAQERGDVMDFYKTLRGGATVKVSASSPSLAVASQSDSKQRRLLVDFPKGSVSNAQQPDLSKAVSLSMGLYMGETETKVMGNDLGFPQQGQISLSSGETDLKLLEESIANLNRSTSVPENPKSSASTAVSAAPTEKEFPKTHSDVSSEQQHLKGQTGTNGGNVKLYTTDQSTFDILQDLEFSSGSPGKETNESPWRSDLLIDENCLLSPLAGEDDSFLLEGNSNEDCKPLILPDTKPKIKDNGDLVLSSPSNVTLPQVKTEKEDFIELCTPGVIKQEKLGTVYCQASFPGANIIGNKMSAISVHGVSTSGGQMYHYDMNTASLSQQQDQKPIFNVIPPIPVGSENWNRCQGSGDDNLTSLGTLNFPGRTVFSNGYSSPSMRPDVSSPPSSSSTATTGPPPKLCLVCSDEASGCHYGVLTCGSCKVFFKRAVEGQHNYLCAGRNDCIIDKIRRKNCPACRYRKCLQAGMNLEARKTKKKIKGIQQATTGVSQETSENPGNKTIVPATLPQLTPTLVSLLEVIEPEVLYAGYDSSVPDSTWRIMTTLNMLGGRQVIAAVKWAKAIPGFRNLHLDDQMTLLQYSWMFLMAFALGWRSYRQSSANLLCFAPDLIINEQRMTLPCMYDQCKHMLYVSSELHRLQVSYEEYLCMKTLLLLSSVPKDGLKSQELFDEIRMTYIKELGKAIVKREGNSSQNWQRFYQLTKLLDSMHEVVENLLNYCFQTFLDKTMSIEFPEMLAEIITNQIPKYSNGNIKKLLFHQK
Sequence of Rap guanine nucleotide exchange factor 4 (Homo sapiens) (Q8WZA2 whole entry, looked up): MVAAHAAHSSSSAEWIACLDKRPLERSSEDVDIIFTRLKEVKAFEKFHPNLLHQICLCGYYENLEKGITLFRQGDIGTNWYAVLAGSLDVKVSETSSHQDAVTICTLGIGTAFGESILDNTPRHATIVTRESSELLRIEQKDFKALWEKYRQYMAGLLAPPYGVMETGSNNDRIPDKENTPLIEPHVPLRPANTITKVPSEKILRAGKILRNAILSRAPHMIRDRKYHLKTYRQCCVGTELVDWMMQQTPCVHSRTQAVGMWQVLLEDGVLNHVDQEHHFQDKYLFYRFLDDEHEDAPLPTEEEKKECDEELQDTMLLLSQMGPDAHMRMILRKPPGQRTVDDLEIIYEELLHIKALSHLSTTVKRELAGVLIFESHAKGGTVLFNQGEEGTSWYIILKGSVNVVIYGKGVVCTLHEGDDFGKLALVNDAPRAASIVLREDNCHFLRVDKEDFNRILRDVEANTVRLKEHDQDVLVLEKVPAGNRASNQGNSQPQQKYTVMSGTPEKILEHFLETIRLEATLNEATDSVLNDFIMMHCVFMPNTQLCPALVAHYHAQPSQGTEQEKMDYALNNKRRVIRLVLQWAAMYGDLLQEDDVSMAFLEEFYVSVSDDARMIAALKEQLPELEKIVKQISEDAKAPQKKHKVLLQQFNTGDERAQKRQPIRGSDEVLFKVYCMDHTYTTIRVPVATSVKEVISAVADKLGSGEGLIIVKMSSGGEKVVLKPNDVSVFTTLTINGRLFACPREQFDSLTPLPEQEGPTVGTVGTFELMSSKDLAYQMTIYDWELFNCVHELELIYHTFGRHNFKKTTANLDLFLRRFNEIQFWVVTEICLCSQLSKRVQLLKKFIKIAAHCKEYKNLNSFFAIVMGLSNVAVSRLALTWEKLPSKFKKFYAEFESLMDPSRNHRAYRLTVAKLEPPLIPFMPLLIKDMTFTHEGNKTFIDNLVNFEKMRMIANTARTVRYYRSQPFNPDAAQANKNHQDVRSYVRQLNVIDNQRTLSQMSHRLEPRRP

SMILES | Potency [1] | Potency [2] [µM] | Potency [3] | Potency [4] | Potency [5] | Potency [6] | Potency [7] | Potency [8] | outcome [9] | outcome [10] | Potency [11] | Potency [12] [µM] | Potency [13] | Potency [14] | outcome [15]
CC[C@]1(c2ncc[nH]2)Cc2ccccc2O1 | inactive | > 46 | inactive | inactive | inactive | inactive | inactive | inactive | inactive | inactive | 44.1 µM (active) | – | – | – | –
CCC(C)(C)N=C(NC#N)Nc1cccnc1 | 12.6 µM (active) | > 46 | inactive | inactive | inactive | inactive | inactive | – | – | – | – | > 46 | 5.01 µM (active) | inactive | –
N=C(N)SCCc1ccc(OCc2ccc([N+](=O)[O-])cc2)cc1 | 31.6 µM (active) | > 46 | inactive | inactive | inactive | inactive | inactive | – | – | – | – | > 46 | – | – | –
O=c1[nH]cnc2ccccc12 | – | – | – | – | – | – | inactive | – | – | – | – | – | inactive | – | inactive
OC[C@H]1NC[C@@H](O)[C@@H](O)[C@H]1O | inactive | > 46 | inactive | – | inactive | inactive | inactive | – | – | – | – | > 46 | – | – | –
OC[C@@H]1O[C@@H](n2cnc3c(NC4CCCC4)ncnc32)[C@H](O)[C@H]1O | inactive | > 46 | inactive | – | inactive | inactive | inactive | – | – | – | – | > 46 | – | – | –
